Assay outcomes: PubChem, several laboratories
GIRK2 activator = GIRK2 channel activators by thallium flux; P48051; HEK293 GIRK2/NPY4 cells, thallium flux fluorescence; activation (% efficacy), % for hits at 37.5 µM; 34,000 tested, under 10 active; AID 1259324;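 active = primary screen hit, no activity in plain HEK293 cells, and in GIRK2-only cells above 5% efficacy rising with concentration; inactive = the rest, including fluorescent compounds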;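 note: efficacy is normalized control-subtracted fluorescence 15 s after thallium addition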
Target sequence (P48051 whole entry, looked up): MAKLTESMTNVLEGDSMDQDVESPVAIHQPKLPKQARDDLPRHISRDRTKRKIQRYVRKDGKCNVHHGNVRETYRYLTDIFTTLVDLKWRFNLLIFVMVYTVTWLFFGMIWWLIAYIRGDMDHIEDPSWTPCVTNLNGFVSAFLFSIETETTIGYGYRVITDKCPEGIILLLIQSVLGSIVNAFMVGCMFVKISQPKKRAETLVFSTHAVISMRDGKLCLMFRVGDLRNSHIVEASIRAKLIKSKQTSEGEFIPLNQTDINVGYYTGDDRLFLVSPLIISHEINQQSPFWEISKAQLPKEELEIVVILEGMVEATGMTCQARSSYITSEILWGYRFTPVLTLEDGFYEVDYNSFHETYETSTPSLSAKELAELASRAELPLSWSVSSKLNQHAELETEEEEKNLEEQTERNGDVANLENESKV
AMPAR-TARP mod = modulates AMPAR-stargazin complexes; AID 1259245; calls only at 30 µM; 40,000 tested, 3.5% active; O88602+P19491; HEK293 GluA2+stargazin, membrane potential dye (FDSS), glutamate EC50; hits were called plate by plate, in both directions;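 active = any of four per-well response measures lying three or more SD from its plate-wide compound average, in either direction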
Numbers without * were called inactive; i = inactive; . = no result shown; + = active, no number; [ ] = another dose, or the depositor's remark. The entries come from a sample that favours hits as a whole.

SMILES	GIRK2 activator	AMPAR-TARP mod
Cc1ccc(-c2ccc(SCC(=O)NC3CCCCC3)nn2)c(C)c1	i	+
COc1ccc(CNC(=O)C(=O)NCCC2CCCCN2S(=O)(=O)c2ccc(F)cc2C)cc1 (stereo not given)	.	i
CCOc1ccc(NC(=O)Nc2c(C)nc3cc(C)ccn3c2=O)cc1	i	i
O=C(Nc1cc(-c2ccco2)nn1-c1nc2c(c(=O)[nH]1)CCC2)C1CC1	i	+
O=[N+]([O-])c1cc(/C=C/c2ccc3cccc(O)c3n2)ccc1O	.	+
CC(C)NC(=O)CSc1nnc2c(=O)n(Cc3ccc(F)cc3)ccn12	i	i
CCOc1ccccc1NC(=O)CCc1csc(NS(=O)(=O)c2ccc(F)cc2)n1	i	i
Cc1cc(=O)n(CC(=O)Nc2cc(C(F)(F)F)ccc2Cl)cn1	i	i
O=C(c1ccco1)N1CCc2ccc(NS(=O)(=O)Cc3ccccc3)cc21	i	i
Cc1nn(C2CCS(=O)(=O)C2)c2nc(-c3ccccc3)cc(C(=O)Nc3cccc(F)c3)c12 (stereo not given)	i	i
Cc1cc(C(=O)Nc2nnc(-c3cc(C)n(C)n3)o2)nn1C	i	+
CCOC(=O)c1ccc(Nc2cc(C)nc(-n3cc([N+](=O)[O-])cn3)n2)cc1	i	i
Cc1cc(Br)cc(C)c1OCC(=O)Nc1ccc2c(c1)OCO2	i	i
COc1ccc2nc(N(CCN3CCOCC3)C(=O)c3nc4ccccc4s3)sc2c1	i	i
CC(O)CNC(=O)c1cc2c(=O)n(C)c(=O)n(C)c2s1 (stereo not given)	i	i
COc1ccc(-n2ccnc(SCC(=O)Nc3c(C)cc(C)cc3C)c2=O)cc1	.	i
COc1cc(OC)cc(C(=O)N2CCN(c3ccc(-c4ccncc4)nn3)CC2)c1	i	+
CN(C)C(=O)Cc1ccc(NC(=O)Nc2ccc(Cl)c(Cl)c2)cc1	i	+
CCOC(=O)c1c(SCc2ccccc2)nc(=O)[nH]c1C	i	+
Cn1/c(=N/NC(=O)CNS(=O)(=O)c2ccccc2)sc2ccccc21	i	.
O=C(NCCC(c1ccccc1)c1ccccc1)c1ncccn1	i	i
CCCCN1C(=O)CCc2cc(NC(=O)c3ccc4c(c3)OCO4)ccc21	i	i
CCCOc1cn(-c2ccc(F)cc2)nc1C(=O)Nc1nc(C)cs1	i	i
CCOc1ccc2nc(N(CCN3CCOCC3)C(=O)c3ccnn3C)sc2c1	i	i
CS(=O)(=O)N1CCN(C(=O)C2CC(=O)c3ccccc32)CC1 (stereo not given)	i	i
SMILES	GIRK2 activator	AMPAR-TARP mod
CC(C)(C)NC(=O)N1CCC(CNC(=O)/C=C/c2ccccc2)CC1	i	.
COc1ccc(C(=O)Nc2cc3c4c(c2)CCC(=O)N4CCC3)cc1	i	i
CC(C)n1ccc(C(=O)N(Cc2ccccn2)c2nc3c(Cl)cccc3s2)n1	i	+
COc1ccc(Cl)cc1S(=O)(=O)Nc1ccc(CC(=O)NCc2cccs2)cc1	i	i
COc1ccc(-c2nnc3ccc(OCCNC(=O)C4CC4)nn23)cc1	i	+
COc1cccc(Nc2nnc(CC(=O)N3CCC4(CC3)OCCO4)s2)c1	i	.
CN(Cc1ccco1)S(=O)(=O)c1ccc(C(=O)N2CCN(c3nc4ccccc4s3)CC2)cc1	.	i
O=C(Nc1nc(-c2cccnc2)cs1)C1CCN(S(=O)(=O)c2ccc(Cl)s2)CC1	.	+
Cc1cccc(C(=O)N2CCN(c3nc(C)cc(N4CCCCC4)n3)CC2)c1	.	+
COc1ccc(-c2cc(CC(=O)Nc3ccc4c(c3)OCCO4)no2)cc1OC	i	i
CCOC(CNC(=O)C(=O)Nc1ccc(N2CCCCS2(=O)=O)cc1)OCC	.	+
N#Cc1ccccc1NC(=O)CSc1nccnc1N1CCSCC1	i	i
CC1=NN(c2ccccc2)C(=O)C1C(=O)c1ccc(C)c(C)c1 (stereo not given)	i	+
COc1ccc(OC)c(S(=O)(=O)Nc2ccc3c(c2)N(S(C)(=O)=O)CCC3)c1	.	i
O=C(NCC(O)Cc1ccccc1)Nc1cccc(C(F)(F)F)c1 (stereo not given)	i	+
O=S(=O)(Nc1cccc(C(F)(F)F)c1)c1c(Cl)cccc1Cl	i	+
O=C(NCC1CCN(C(=O)c2cc3ccccc3o2)CC1)c1cc(Cl)ccc1Cl	i	i
O=C(NCCOc1ccc2nnc(-c3ccccc3)n2n1)Nc1cccs1	i	+
O=c1[nH]c2sc3c(c2c(=O)n1-c1ccccc1)CCCC3	i	i
CC1CCN(c2nc3c(c(=O)[nH]c(=O)n3C)n2CC(O)COc2ccc(Cl)cc2)CC1 (stereo not given)	.	i
O=C(NC1CC(=O)N(c2cccc(F)c2)C1)c1ccccc1C(F)(F)F (stereo not given)	.	i
Cc1cc(NC(=O)c2cccc(N3C(=O)CCC3=O)c2)n(C)n1	i	.
Cc1cc(N(C)C)nc(Nc2ccc(NC(=O)c3ccc4c(c3)OCO4)cc2)n1	.	+
COc1cccc(NC(=O)Cn2cc(OC)c(=O)cc2CSc2ccccc2)c1	.	i
CCc1ccccc1-n1nnnc1SCC(=O)N1CCOCC1	i	i
SMILES	GIRK2 activator	AMPAR-TARP mod
CCOC(=O)CN1CCN(c2nc3c(c(=O)[nH]c(=O)n3C)n2CCc2ccccc2)CC1	.	+
CN(C)S(=O)(=O)N1CCC(COCc2ccc(Cl)cc2)CC1	i	+
Cn1cccc1C(CNC(=O)C(=O)NCc1ccc(F)cc1)N1CCOCC1 (stereo not given)	i	i
O=C(Nc1ccc(S(=O)(=O)N2CCN(c3cnccn3)CC2)cc1)c1ccc(F)c(F)c1	i	i
CC(=O)OCCN1C(=O)c2cccc3c(N4CCCCC4)ccc(c23)C1=O	.	+
COc1cc(NC(=O)c2ccc(-c3ccccc3)cc2)ccc1N1CCCC1=O	i	i
CCOc1ccc(S(=O)(=O)Nc2cc(Cl)ccc2O)cc1C	i	i
Cc1cc(-c2nnc(NC(=O)c3ccc(S(C)(=O)=O)cc3)o2)nn1C	i	i
Cc1ccc(-c2ccc(=O)n(CCCNS(=O)(=O)c3c(C)cc(C)cc3C)n2)cc1	i	+
O=C(N1CCC(Cn2cccn2)CC1)C1(c2ccccc2)CCOCC1	i	+
Cc1nnsc1C(=O)N1CCC(CNC(=O)c2cccc(Cl)c2)CC1	i	i
Cc1ccc(NS(=O)(=O)c2ccc(F)cc2)cc1N1CCCCC1=O	i	+
COCCN1CCC(CNC(=O)C2CCCCC2)CC1	i	.
CCOc1ccc2ncc(C#N)c(Nc3ccc4c(c3)OCCO4)c2c1	i	.
Cc1cc(N(C)C)nc(NCCNC(=O)Nc2ccc(C)c(C)c2)n1	i	i
Cc1ccc(S(=O)(=O)N2CCCc3cc(NC(=O)c4ccccc4)ccc32)cc1	.	i
COc1ccc(S(=O)(=O)CCC(=O)Nc2nc3cc(OC)c(OC)cc3s2)cc1	i	i
O=C(Nc1nnc(Cc2cccs2)o1)c1ccccc1	i	i
COc1ccc(NS(=O)(=O)c2c(C)cc(C)c(N(C)S(C)(=O)=O)c2C)cc1	i	+
CC1CS(=O)(=O)N(c2cccc(C(=O)Nc3ccccc3C(N)=O)c2)C1=O (stereo not given)	i	i
Cc1ccc(S(=O)(=O)N2CCCC(C(=O)Nc3cc(C)nn3C(C)C)C2)cc1 (stereo not given)	i	i
